HT1080NT lethal: kills 2HG-producing HT-1080-NT fibrosarcoma cells | HT-1080-NT fibrosarcoma viability, CellTiter-Glo ATP luminescence, 48 h | Potency, µM (titrated, usually from 46.1 µM), for the others: at the top dose activity, negative = less viability, most hits filed as cytotoxic | hit rate 1.6% among 360,000 | AID 686970;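 also: NT is the 2HG producing partner of a matched IDH1 knockdown line; potency is read from the fitted curve at half-maximal effect; 0% = DMSO-treated cells and -100% = media-only wells without cells; nearly all actives have a fitted effect of over 55% in size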
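Viability by CellTiter-Glo luminescence after 48 h compound exposure at 37C of HT-1080-NT cells (750/well, RPMI, 5% FBS). % activity scaled between DMSO wells and medium-only wells, then curve-fitted and categorized by curve class.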
HT1080 IDH1KD tx: toxicity to HT-1080 IDH1 knockdown cells (counter line); HT-1080 IDH1 knockdown viability, ATP luminescence, 48 h; Potency, µM (titrated, usually from 46.1 µM), without a hit: top-dose activity, negative = toxicity, usual class: cytotoxic; hit rate 2% among 360,000; AID 686971;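 also: potency is read from the fitted curve at half-maximal effect; 0% = DMSO wells and -100% = cell-free medium wells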
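% activity derives from luminescence (CellTiter-Glo), normalised to DMSO and no-cell wells. HT-1080-IDH1KD cells, 750/well, had 48 h compound exposure at 37 °C.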
ALOX12 inh: ALOX12 (human) lipoxygenase inhibition; P18054; purified 12hLO, xylenol orange hydroperoxide absorbance; Potency, µM (doses to about 108 µM), for inactives: top-dose activity change, negative = inhibition, actives largely listed as inhibitors; hit rate 1.1% among 580,000; also: potency is read from the fitted curve at half-maximal effect
Target sequence (P18054 whole entry, looked up): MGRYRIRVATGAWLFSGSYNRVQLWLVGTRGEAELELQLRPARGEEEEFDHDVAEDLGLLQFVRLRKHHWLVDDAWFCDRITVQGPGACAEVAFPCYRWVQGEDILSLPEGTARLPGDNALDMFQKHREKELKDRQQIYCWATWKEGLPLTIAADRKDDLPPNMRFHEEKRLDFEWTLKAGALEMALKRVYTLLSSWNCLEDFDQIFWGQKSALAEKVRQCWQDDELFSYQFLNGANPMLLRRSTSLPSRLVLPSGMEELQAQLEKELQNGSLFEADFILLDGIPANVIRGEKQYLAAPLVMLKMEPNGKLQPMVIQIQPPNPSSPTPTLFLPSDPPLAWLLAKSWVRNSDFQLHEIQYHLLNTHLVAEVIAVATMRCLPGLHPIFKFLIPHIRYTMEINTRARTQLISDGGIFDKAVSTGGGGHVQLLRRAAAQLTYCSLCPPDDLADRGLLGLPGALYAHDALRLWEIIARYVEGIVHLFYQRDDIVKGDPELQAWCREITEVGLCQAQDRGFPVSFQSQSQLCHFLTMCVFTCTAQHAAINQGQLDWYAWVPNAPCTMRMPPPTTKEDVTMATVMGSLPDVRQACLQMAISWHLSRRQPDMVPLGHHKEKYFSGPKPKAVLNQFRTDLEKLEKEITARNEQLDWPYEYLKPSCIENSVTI
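Purified human 12hLO at 150 nM in 25 mM Hepes, 0.01% Triton X-100, pH 7.0, preincubated 15 min at room temperature with compound. Reaction started with 40 uM arachidonic acid, 30 min at room temperature. Hydroperoxide measured by Fe-xylenol orange, 573/405 nm absorbance ratio.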
TDP1 cell CPT: growth inhibition of DT40 Tdp1-/-;hTDP1 cells with camptothecin (screen for TDP1 inhibitors); hit rate 12% among 420,000; chicken DT40 Tdp1-/-;hTDP1 cells + 20 nM CPT, ATP luminescence, 48 h; Potency, µM (top dose mostly 46.2 µM), without a hit: at the top dose activity change, negative = growth inhibition, usual class: inhibitors; also: potency is read from the fitted curve at half-maximal effect; nearly all actives have a fitted effect of over 55% in size
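Cell growth measured by CellTiter-Glo luminescence after a minimum 48 h, 37 C compound exposure with 20 nM CPT in Tdp1-knockout DT40 cells stably expressing hTDP1, seeded 400/well; qHTS titration format.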
IL1B secr inh: inhibitors of inflammasome signaling (IL-1 beta secretion). hit rate 4.7% among 360,000. THP-1 LPS/ATP IL-1B secretion, AlphaLISA, 16 h; hits give low values. activity change, % at 57.5 µM; in the data active = activity change below about -50%; inconclusive = mostly about -30% to -49%
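Secreted IL-1B measured by AlphaLISA bead assay after 16 h compound exposure of THP-1 cells; compounds (final up to 57.5 uM) added 1 h before LPS (250 ng/mL) and ATP (1.25 mM) stimulation; lower signal means less secretion.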
TDP1 cell noCPT: qHTS for Inhibitors of human tyrosyl-DNA phosphodiesterase 1 (TDP1): qHTS in cells in absence of CPT; DT40 Tdp1-/- hTDP1 cells, no CPT, ATP luminescence, 48 h; Potency, µM (series often up to 46.2 µM), inactives show at the top dose activity change, negative = growth inhibition, most hits filed as inhibitors; hit rate 15% among 420,000; AID 686978, 2013; also: potency is read from the fitted curve at half-maximal effect; nearly all actives have a fitted effect of over 55% in size
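Growth kinetics read by CellTiter-Glo luminescence after ≥48 hr at 37 °C. Cells: DT40 Tdp1-/- stably carrying human TDP1, 400 per well, compound exposure in the absence of CPT (DMSO vehicle).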
* hit, by the source's call; ? = inconclusive; . = no result shown; [ ] = dose if it differs, or a comment. This is one part of a sample in which hits are shown more often than they occur. Unless noted, calls follow the shape of the dose curve; as a rule, active = well fitted curve in the direction sought with a large enough effect; inconclusive = small, poorly fitted or top-dose-only effect, or another doubt; inactive = no such curve, though single readings can be large; an effect the other way counts as inactive or inconclusive. Unless noted, % is scaled to controls: 0 for no effect and ±100 for the full control effect.

SMILES | HT1080NT lethal | HT1080 IDH1KD tx | ALOX12 inh | TDP1 cell CPT | IL1B secr inh | TDP1 cell noCPT
COC(=O)[C@@]12C[C@@H](CC(=O)NCc3ccc(OC)c(OC)c3)C(=O)N(Cc3ccccc3)C1=CCC(C)(C)C2 | -10% | -10% | -28% | 18µM* | -18 | ?
Cc1cccc(NC(=O)c2sc(-n3nc(C)c(CCC(C)C)c3C)nc2C)c1C | . | . | 3% | ? | . | 21µM*
COc1ccc(C(=O)Nc2ccc(OCc3ccccc3)cc2)cc1[N+](=O)[O-] | -20% | -24% | 3% | ? | 0 | 2%
C#Cc1cccc(C(=O)NCc2nc(-c3ccccc3NC(C)=O)oc2C)c1 | . | . | ? | 0%[9.04 µM] | . | -8%
Cc1ccc(S(=O)(=O)N2CC=C(c3c(C)n(C)c4ccccc34)CC2)cc1 | -1% | -4% | -28% | ? | 15 | 16µM*
COCc1cc(/C=N\NC(=O)COc2ccc(Cl)cc2)ccc1OC | 30% | 19% | -10% | 2% | 1 | ?
COc1ccc(NC(=O)c2cc([N+](=O)[O-])ccc2O)cc1 | 21µM* | ? | -6% | 8.2µM* | 3 | 5.8µM*
COCCOC(=O)C1=C(C)NC(=O)NC1c1cccs1 (stereo not given) | 7% | 10% | 2% | -8% | 10 | -16%
O=C(CCCOc1ccc(Cl)cc1Cl)N/N=C/c1ccc(Cl)cc1 | ? | ? | -17% | ? | ? | 23µM*
O=C(NCc1cccc(F)c1)C1=NO[C@@H]2CN(Cc3ccc(F)cc3)C[C@H]12 | . | . | -1%[176 µM] | . | . | .
Cc1ccc(NC(=O)CN2C(=O)NC3(CCCCC3C)C2=O)cc1S(=O)(=O)N1CCOCC1 (stereo not given) | 0% | -2% | -1% | ? | -7 | 23µM*
COc1ccc(CNC(=O)c2cc3cc4ccc(C)cc4nc3o2)cc1 | . | . | 0% | ? | . | 23µM*
COc1ccc(N(C(=O)c2ccco2)S(=O)(=O)c2cccs2)cc1 | -4% | -3% | ? | -14% | 16 | -17%
c1ccc(N2CCN(Cc3cc(CC4(NC5CCOCC5)COC4)no3)CC2)cc1 | . | . | 15%[176 µM] | . | . | .
COc1cc(NC(=O)CCCN2C(=O)CCn3nc(-c4cn(C)c5ccccc45)cc32)cc(OC)c1 | . | . | -21% | ? | . | 18µM*
C#CC(C)(C)NS(=O)(=O)c1cc(-c2nnc(Nc3ccc(C)cc3)c3ccccc23)ccc1C | . | . | -18% | 21µM* | . | ?
CCOc1ccc(-c2cc(C(=O)Nc3ccc(C)c(NS(C)(=O)=O)c3)[nH]n2)c(C)c1 | -27% | ? | -70% | 18µM* | -2 | ?
COc1ccc2c(c1)C=C([C@@H]1C[C@H]3CN(c4ccccc4)C(=O)[C@]34CCCN14)CO2 | -1% | 0% | ? | ? | -2 | 21µM*
Oc1ccc(C[C@H]2CN([C@@H](Cc3cccc(O)c3)CN3CCC[C@@H]3CN3C(=S)NC[C@@H]3Cc3ccccc3)C(=S)N2CC2CCCCC2)cc1 | 18µM* | 23µM* | ? | 3.7µM* | -12 | 2.9µM*
CC(C)(C)c1cc(OC(=O)c2ccccc2F)ccc1O | 33µM* | 21µM* | -19% | ? | -69* | ?
CCCN1CCN(CCCNC(=O)c2ccc3c(Cl)c4c(nc3c2)CCCC4)CC1 | ? | ? | 12% | 21µM* | -56* | 8.2µM*
CCCC(=O)Nc1ccccc1C(=O)N1CCN(C(c2ccccc2)c2ccccc2)CC1 | . | . | 6% | . | . | .
CCCCn1c(=O)[nH]c(=O)c2c1ncn2Cc1ccco1 | 23% | -6% | -8% | 3% | 18 | -6%
Cc1[nH]c2ccccc2c(=O)c1C(=O)/C=C/c1ccccc1 | -4% | ? | -16% | 5.2µM* | -101* | 2.3µM*
COc1ccc(NC(=O)Nc2cc(C)ccc2OC)cc1 | 10% | 0% | -2% | -17% | -16 | -17%
SMILES | HT1080NT lethal | HT1080 IDH1KD tx | ALOX12 inh | TDP1 cell CPT | IL1B secr inh | TDP1 cell noCPT
CCN(Cc1nc2cc(Cl)ccc2c(=O)[nH]1)C(=O)Cc1csc(-c2ccc(C)cc2)n1 | . | . | -27% | . | . | .
CC(C)Oc1ccc(S(=O)(=O)N2CCOCC2)cc1NC(=O)Cc1ccsc1 | -3% | -1% | 3% | 21µM* | -7 | ?
O=C(O)[C@]12CCCN[C@@H]1CCN(Cc1ccsc1)C2 | . | . | 55% | . | . | .
O=C(NCC1(COc2ccccc2)C[C@@H](O)[C@@H](O)C1)c1ccc(F)cc1 (stereo not given in full) | . | . | 104%[176 µM] | . | . | .
COc1ccc(-n2nc([N+](=O)[O-])c(=NCc3ccco3)n2O)cc1 | 9% | 4% | 1% | 7% | 1 | -24%
CCN1C(=O)[C@H]2[C@@H](c3ccc(SC4CCCCC4)cc3)N[C@@](CC(C)C)(C(=O)OC)[C@H]2C1=O | -25% | 3% | -6% | ? | -23 | 21µM*
CCOc1ccc(CNC(=O)C2CCN(c3nc4c(C)cc(C)cc4s3)CC2)cc1 | . | . | 7% | . | . | .
COc1cccc(-c2nnc3sc(-c4ccccc4)nn23)c1 | -2% | -11% | -29% | ? | -24 | 23µM*
NC(=O)N/N=C/c1ccc([N+](=O)[O-])o1 | -29% | -20% | -10% | 16µM* | 8 | 3.3µM*
COCCOC(=O)c1c(C)oc2ccc(NS(=O)(=O)c3ccc(C(=O)O)cc3)cc12 | 3% | 1% | -4% | -2% | 0 | -27%
CCc1ccc(NC(=O)C2CCN(S(=O)(=O)c3c(C)noc3/C=C/c3cccs3)CC2)cc1 | . | . | -12% | ? | . | 18µM*
CCc1ccc(CNC(=O)c2c(C)oc3ncn(CC(C)C)c(=O)c23)cc1 | . | . | ? | ? | . | 16µM*
CCCC(=O)Nc1c(C(=O)OCC)[nH]c2ccc(F)cc12 | . | . | -2% | . | . | .
CC(C)NC(=O)N1C2CCC1CN(c1ccc(C(F)(F)F)cc1)C2 | . | . | 2%[6.33 µM] | . | . | .
CCCN(CCC)S(=O)(=O)c1ccc(C(=O)Nc2nnc(-c3cc(OC)cc(OC)c3)o2)cc1 | ? | ? | . | 5.8µM* | 4 | 4.6µM*
Cc1ccc(C(=O)OCC(=O)Nc2c(C)n(C)n(-c3ccccc3)c2=O)cc1[N+](=O)[O-] | 3% | 6% | -2% | -15% | -9 | -15%
O=C(Nc1ccccc1)c1ccc(NCCc2ccccc2)c([N+](=O)[O-])c1 | -13% | -10% | -10% | 6% | 0 | -2%
COc1ccc2c(c1)CCc1c(C(=O)NCc3ccc(F)cc3)noc1-2 | 11% | 9% | 8% | 6% | -14 | -36%
O=C(Nc1ccccc1C(=O)c1ccccc1)c1ccc(-c2ccccc2)cc1 | . | . | -29% | . | . | .
